# Target: T1, ERG (Homo sapiens, UniProt P11308 1-479)
# T1 sequence: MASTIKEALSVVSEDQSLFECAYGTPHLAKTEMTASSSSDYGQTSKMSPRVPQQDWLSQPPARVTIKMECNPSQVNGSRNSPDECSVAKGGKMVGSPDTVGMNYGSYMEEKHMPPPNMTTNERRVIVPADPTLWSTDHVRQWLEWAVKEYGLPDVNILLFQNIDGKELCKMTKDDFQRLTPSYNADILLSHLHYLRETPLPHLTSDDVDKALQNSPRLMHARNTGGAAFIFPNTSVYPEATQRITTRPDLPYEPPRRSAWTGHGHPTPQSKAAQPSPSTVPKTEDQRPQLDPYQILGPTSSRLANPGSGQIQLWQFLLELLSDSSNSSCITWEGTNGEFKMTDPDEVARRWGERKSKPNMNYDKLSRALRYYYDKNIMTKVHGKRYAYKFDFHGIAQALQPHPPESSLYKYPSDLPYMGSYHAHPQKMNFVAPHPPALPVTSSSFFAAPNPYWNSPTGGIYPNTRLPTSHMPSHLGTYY
# Assay: DAPPL (digital affinity profiling via proximity ligation, sequencing); 10 mM Tris-HCl pH 7.5, 50 mM NaCl, 1 mM DTT, 4% glycerol, room temperature, 30 min; GST-TFs on glutathione beads, 16-mer random dsDNA library, 0.1% formaldehyde crosslink after washing; high values mean tight binding
# Details: protein: recombinant; tags: N-terminal GST; dsDNA, one strand shown
# Procedure, shortened: (§1)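 Human transcription factors carrying a GST fusion were produced in yeast, bound to glutathione beads, tagged with DNA barcodes and pooled together with a tag-only sample. Each pool was held with 200 nmole of a random double-stranded 16-mer DNA library in Tris/NaCl/DTT/glycerol buffer for 30 min at room temperature, then washed, crosslinked in 0.1% formaldehyde, proximity-ligated with BsaI/T4 ligase (1 h, 37 °C), PCR-amplified and sequenced on an Illumina NextSeq500. Binding signal is the read frequency of each hexamer for a given factor divided by its frequency in the tag-only sample.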
row,Sequence,binding signal
1,CTACCC,"1.36 fold enrichment (6-mer frequency, TF over GST control)"
2,TTCAGT,"1.03 fold enrichment (6-mer frequency, TF over GST control)"
3,TGTACT,"1.24 fold enrichment (6-mer frequency, TF over GST control)"
4,CACTTG,"1.37 fold enrichment (6-mer frequency, TF over GST control)"
5,AAGCGG,"1.1 fold enrichment (6-mer frequency, TF over GST control)"
6,ATCATG,"1.1 fold enrichment (6-mer frequency, TF over GST control)"
7,ATAAAC,"1.11 fold enrichment (6-mer frequency, TF over GST control)"
8,TAATCC,"1.34 fold enrichment (6-mer frequency, TF over GST control)"
9,CCTTCA,"1.45 fold enrichment (6-mer frequency, TF over GST control)"
10,TCTCAA,"1.28 fold enrichment (6-mer frequency, TF over GST control)"
11,GGCTAG,"1.1 fold enrichment (6-mer frequency, TF over GST control)"
12,TAGGAA,"1.17 fold enrichment (6-mer frequency, TF over GST control)"
13,CACTGG,"1.12 fold enrichment (6-mer frequency, TF over GST control)"
14,TTATCA,"1.06 fold enrichment (6-mer frequency, TF over GST control)"
15,CATCAC,"1.15 fold enrichment (6-mer frequency, TF over GST control)"
16,GCCAAT,"1 fold enrichment (6-mer frequency, TF over GST control)"
17,ACACAA,"1.17 fold enrichment (6-mer frequency, TF over GST control)"
18,CACATA,"1.14 fold enrichment (6-mer frequency, TF over GST control)"
19,CTCATA,"1.3 fold enrichment (6-mer frequency, TF over GST control)"
20,TGATTT,"1.35 fold enrichment (6-mer frequency, TF over GST control)"

# Target: ELF1 (Homo sapiens, UniProt P32519 1-619)
# Sequence (P32519 whole entry): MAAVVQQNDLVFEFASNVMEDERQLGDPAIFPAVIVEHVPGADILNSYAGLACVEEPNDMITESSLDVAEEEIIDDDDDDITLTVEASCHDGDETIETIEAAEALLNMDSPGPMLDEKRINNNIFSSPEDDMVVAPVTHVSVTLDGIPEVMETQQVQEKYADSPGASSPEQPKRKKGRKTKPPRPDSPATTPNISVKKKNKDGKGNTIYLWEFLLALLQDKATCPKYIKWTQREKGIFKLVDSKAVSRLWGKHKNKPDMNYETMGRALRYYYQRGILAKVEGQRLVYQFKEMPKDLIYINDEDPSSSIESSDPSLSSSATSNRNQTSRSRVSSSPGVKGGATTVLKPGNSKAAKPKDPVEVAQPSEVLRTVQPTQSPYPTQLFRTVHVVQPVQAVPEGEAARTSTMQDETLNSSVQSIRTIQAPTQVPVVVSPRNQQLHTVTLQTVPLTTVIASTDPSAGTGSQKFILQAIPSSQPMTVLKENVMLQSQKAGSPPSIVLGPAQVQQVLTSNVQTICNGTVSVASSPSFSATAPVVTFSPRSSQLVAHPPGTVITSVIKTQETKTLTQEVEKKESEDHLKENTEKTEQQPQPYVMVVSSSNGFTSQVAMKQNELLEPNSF
# Assay: as above
# Details: protein: recombinant; tags: N-terminal GST; dsDNA, one strand shown
# Procedure, shortened: as §1
row,Sequence,binding signal
1,CATAAC,"1.22 fold enrichment (6-mer frequency, TF over GST control)"
2,TATCCC,"1.57 fold enrichment (6-mer frequency, TF over GST control)"
3,TGTTAC,"1.43 fold enrichment (6-mer frequency, TF over GST control)"
4,ACCCAC,"1.13 fold enrichment (6-mer frequency, TF over GST control)"
5,TATTGC,"1.41 fold enrichment (6-mer frequency, TF over GST control)"
6,ATTGAA,"1.06 fold enrichment (6-mer frequency, TF over GST control)"
7,CGATAC,"1.19 fold enrichment (6-mer frequency, TF over GST control)"
8,CGCTAC,"1.2 fold enrichment (6-mer frequency, TF over GST control)"
9,CTGGTC,"1.15 fold enrichment (6-mer frequency, TF over GST control)"
10,GGAAGC,"1.39 fold enrichment (6-mer frequency, TF over GST control)"
11,CTTACG,"1.1 fold enrichment (6-mer frequency, TF over GST control)"
12,CATCCG,"1.86 fold enrichment (6-mer frequency, TF over GST control)"
13,TTTCAA,"1.3 fold enrichment (6-mer frequency, TF over GST control)"
14,TACATC,"1.53 fold enrichment (6-mer frequency, TF over GST control)"
15,CACAAC,"1.28 fold enrichment (6-mer frequency, TF over GST control)"
16,ATCCCA,"1.22 fold enrichment (6-mer frequency, TF over GST control)"
17,TGTCTC,"1.2 fold enrichment (6-mer frequency, TF over GST control)"
18,TACCGC,"1.02 fold enrichment (6-mer frequency, TF over GST control)"
19,ATGGCT,"1.37 fold enrichment (6-mer frequency, TF over GST control)"
20,TCTGGG,"1.18 fold enrichment (6-mer frequency, TF over GST control)"

row,Sequence,binding signal
1,CTACCC,"1.33 fold enrichment (6-mer frequency, TF over GST control)"
2,TTCAGT,"1.09 fold enrichment (6-mer frequency, TF over GST control)"
3,TGTACT,"1.35 fold enrichment (6-mer frequency, TF over GST control)"
4,CACTTG,"1.33 fold enrichment (6-mer frequency, TF over GST control)"
5,AAGCGG,"1.11 fold enrichment (6-mer frequency, TF over GST control)"
6,ATCATG,"1.17 fold enrichment (6-mer frequency, TF over GST control)"
7,ATAAAC,"1.14 fold enrichment (6-mer frequency, TF over GST control)"
8,TAATCC,"1.15 fold enrichment (6-mer frequency, TF over GST control)"
9,CCTTCA,"1.51 fold enrichment (6-mer frequency, TF over GST control)"
10,TCTCAA,"1.26 fold enrichment (6-mer frequency, TF over GST control)"
11,GGCTAG,"1.09 fold enrichment (6-mer frequency, TF over GST control)"
12,TAGGAA,"1.03 fold enrichment (6-mer frequency, TF over GST control)"
13,CACTGG,"1.17 fold enrichment (6-mer frequency, TF over GST control)"
14,TTATCA,"1.15 fold enrichment (6-mer frequency, TF over GST control)"
15,CATCAC,"1.19 fold enrichment (6-mer frequency, TF over GST control)"
16,GCCAAT,"1.04 fold enrichment (6-mer frequency, TF over GST control)"
17,ACACAA,"1.23 fold enrichment (6-mer frequency, TF over GST control)"
18,CACATA,"1.18 fold enrichment (6-mer frequency, TF over GST control)"
19,CTCATA,"1.38 fold enrichment (6-mer frequency, TF over GST control)"
20,TGATTT,"1.23 fold enrichment (6-mer frequency, TF over GST control)"

# Target: T2, EHF (Homo sapiens, UniProt Q9NZC4 1-300)
# T2 sequence: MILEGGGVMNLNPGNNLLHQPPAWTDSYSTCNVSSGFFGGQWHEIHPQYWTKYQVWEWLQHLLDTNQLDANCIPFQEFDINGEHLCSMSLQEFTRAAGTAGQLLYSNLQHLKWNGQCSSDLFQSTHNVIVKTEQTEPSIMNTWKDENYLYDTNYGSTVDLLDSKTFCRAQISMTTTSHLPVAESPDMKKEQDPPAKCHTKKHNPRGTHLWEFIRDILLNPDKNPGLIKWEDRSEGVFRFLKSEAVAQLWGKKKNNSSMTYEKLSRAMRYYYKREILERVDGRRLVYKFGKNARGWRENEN
# Assay: as above
# Details: protein: recombinant; tags: N-terminal GST; dsDNA, one strand shown
# Procedure, shortened: as §1
row,Sequence,binding signal
1,CATAAC,"1.09 fold enrichment (6-mer frequency, TF over GST control)"
2,TATCCC,"1.52 fold enrichment (6-mer frequency, TF over GST control)"
3,TGTTAC,"1.53 fold enrichment (6-mer frequency, TF over GST control)"
4,ACCCAC,"1.21 fold enrichment (6-mer frequency, TF over GST control)"
5,TATTGC,"1.3 fold enrichment (6-mer frequency, TF over GST control)"
6,ATTGAA,"1.03 fold enrichment (6-mer frequency, TF over GST control)"
7,CGATAC,"1.2 fold enrichment (6-mer frequency, TF over GST control)"
8,CGCTAC,"1.13 fold enrichment (6-mer frequency, TF over GST control)"
9,CTGGTC,"1.2 fold enrichment (6-mer frequency, TF over GST control)"
10,GGAAGC,"1.68 fold enrichment (6-mer frequency, TF over GST control)"
11,CTTACG,"1.07 fold enrichment (6-mer frequency, TF over GST control)"
12,CATCCG,"2.19 fold enrichment (6-mer frequency, TF over GST control)"
13,TTTCAA,"1.3 fold enrichment (6-mer frequency, TF over GST control)"
14,TACATC,"1.6 fold enrichment (6-mer frequency, TF over GST control)"
15,CACAAC,"1.21 fold enrichment (6-mer frequency, TF over GST control)"
16,ATCCCA,"1.15 fold enrichment (6-mer frequency, TF over GST control)"
17,TGTCTC,"1.22 fold enrichment (6-mer frequency, TF over GST control)"
18,TACCGC,"1.11 fold enrichment (6-mer frequency, TF over GST control)"
19,ATGGCT,"1.4 fold enrichment (6-mer frequency, TF over GST control)"
20,TCTGGG,"1.09 fold enrichment (6-mer frequency, TF over GST control)"

row,Sequence,binding signal
1,CTACCC,"1.27 fold enrichment (6-mer frequency, TF over GST control)"
2,TTCAGT,"1.04 fold enrichment (6-mer frequency, TF over GST control)"
3,TGTACT,"1.3 fold enrichment (6-mer frequency, TF over GST control)"
4,CACTTG,"1.36 fold enrichment (6-mer frequency, TF over GST control)"
5,AAGCGG,"1.15 fold enrichment (6-mer frequency, TF over GST control)"
6,ATCATG,"1.19 fold enrichment (6-mer frequency, TF over GST control)"
7,ATAAAC,"1.07 fold enrichment (6-mer frequency, TF over GST control)"
8,TAATCC,"1.25 fold enrichment (6-mer frequency, TF over GST control)"
9,CCTTCA,"1.26 fold enrichment (6-mer frequency, TF over GST control)"
10,TCTCAA,"1.19 fold enrichment (6-mer frequency, TF over GST control)"
11,GGCTAG,"1.05 fold enrichment (6-mer frequency, TF over GST control)"
12,TAGGAA,"1.25 fold enrichment (6-mer frequency, TF over GST control)"
13,CACTGG,"1.05 fold enrichment (6-mer frequency, TF over GST control)"
14,TTATCA,"1.02 fold enrichment (6-mer frequency, TF over GST control)"
15,CATCAC,"1.13 fold enrichment (6-mer frequency, TF over GST control)"
16,GCCAAT,"1.03 fold enrichment (6-mer frequency, TF over GST control)"
17,ACACAA,"1.21 fold enrichment (6-mer frequency, TF over GST control)"
18,CACATA,"1.13 fold enrichment (6-mer frequency, TF over GST control)"
19,CTCATA,"1.27 fold enrichment (6-mer frequency, TF over GST control)"
20,TGATTT,"1.18 fold enrichment (6-mer frequency, TF over GST control)"

# — publication PMC7862700, “An all-to-all approach to the identification of sequence-specific readers for epigenetic DNA modifications on cytosine”
